Compound activity (PubChem BioAssay)
HepG2 tox = kills HepG2 cells in TGF-b inhibitor counter-screen | Potency, µM (highest dose often 46.1 µM), without a hit: at the highest dose activity change, negative = cytotoxicity, most hits filed as cytotoxic | 410,000 compounds, 0.76% hits | HepG2 CAGA-GFP viability, ATP luminescence, 18 h | AID 588856; note: potency is the fitted concentration of half-maximal effect
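HepG2 CAGA-GFP cells (1000/well, DMEM with 1% FBS) received compound, then TGF-beta at 500 pg/mL final, and were incubated 18 hours at 37 degrees C. Viability was read by CellTiter-Glo luminescence. Media-only wells were set as complete cell-killing and DMSO as no toxicity.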
TGFb inhibitor = blocks TGF-b signaling; HepG2 CAGA-GFP TGF-b/SMAD3 reporter, GFP fluorescence, 18 h; TGF-beta stimulated, 500 pg/mL final; 410,000 compounds, 1.2% hits; Potency, µM (titrated, usually from 46.1 µM), for inactives: at the highest dose activity, negative = inhibition, usual class: inhibitors; note: potency is the fitted concentration of half-maximal effect; % is set by controls: 0 for no effect and ±100 for the full control effect; nearly all actives have a fitted effect of over 65% in size
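TGF-beta reporter screen: HEPG2 CAGA-GFP, 1% FBS, 500 pg/mL TGF-beta final, 18 h; per-cell GFP summed per well; curves fitted and categorized by class.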
DT40 TDP1 no CPT = qHTS for Inhibitors of human tyrosyl-DNA phosphodiesterase 1 (TDP1): qHTS in cells in absence of CPT | 420,000 compounds, 15% hits | Potency, µM (series often up to 46.2 µM), without a hit: top-dose activity change, negative = growth inhibition, most hits filed as inhibitors | DT40 Tdp1-/- hTDP1 cells, no CPT, ATP luminescence, 48 h; note: potency is the fitted concentration of half-maximal effect; % is set by controls: 0 for no effect and ±100 for the full control effect; nearly all actives have a fitted effect of over 55% in size
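Readout: luminescence from CellTiter-Glo after 30 min in the dark at RT. Cells: DT40 Tdp1-/- with stable hTDP1, 400/well. Exposure: compounds alone, ≥48 hr, 37 °C.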
IL-1B inflam inh = inflammasome signaling inhibition, IL-1 beta readout. THP-1 LPS/ATP IL-1B secretion, AlphaLISA, 16 h; hits give low values. activity change, % at 57.5 µM. 360,000 compounds, 4.7% hits. AID 743279; in the data active = activity change below about -50%; inconclusive = mostly about -30% to -49%; note: % is set by controls: 0 for no effect and ±100 for the full control effect
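THP-1 cells pretreated 1 hr with compounds (up to 57.5 uM final), then stimulated with LPS (250 ng/mL final) plus ATP (1.25 mM final); secreted IL-1B measured by AlphaLISA after 16 hr, decreased signal indicating inhibition.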
TDP1 cell CPT = growth inhibition of DT40 Tdp1-/-;hTDP1 cells with camptothecin (screen for TDP1 inhibitors) | Potency, µM (series often up to 46.2 µM), without a hit: at the highest dose activity change, negative = growth inhibition, actives largely listed as inhibitors | 420,000 compounds, 12% hits | AID 686979 | chicken DT40 Tdp1-/-;hTDP1 cells + 20 nM CPT, ATP luminescence, 48 h; note: potency is the fitted concentration of half-maximal effect; % is set by controls: 0 for no effect and ±100 for the full control effect; nearly all actives have a fitted effect of over 55% in size
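Chicken DT40 Tdp1-/- cells stably complemented with human TDP1 were seeded at 400 cells/well in medium containing 20 nM camptothecin, exposed to pin-transferred compounds, and grown at 37 °C for at least 48 hr. Viability was read as ATP luminescence.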
ASM inhibitor = blocks human secretory acid sphingomyelinase | P17405 | placental ASM, HMU-PC fluorogenic substrate, 60 min | Potency, µM (titrated, usually from 57.5 µM), without a hit: at the highest dose activity change, negative = inhibition, hits mostly inhibitors | 340,000 compounds, 0.006% hits | AID 504937; note: potency is the fitted concentration of half-maximal effect
Target sequence (P17405 47-631 limits assumed): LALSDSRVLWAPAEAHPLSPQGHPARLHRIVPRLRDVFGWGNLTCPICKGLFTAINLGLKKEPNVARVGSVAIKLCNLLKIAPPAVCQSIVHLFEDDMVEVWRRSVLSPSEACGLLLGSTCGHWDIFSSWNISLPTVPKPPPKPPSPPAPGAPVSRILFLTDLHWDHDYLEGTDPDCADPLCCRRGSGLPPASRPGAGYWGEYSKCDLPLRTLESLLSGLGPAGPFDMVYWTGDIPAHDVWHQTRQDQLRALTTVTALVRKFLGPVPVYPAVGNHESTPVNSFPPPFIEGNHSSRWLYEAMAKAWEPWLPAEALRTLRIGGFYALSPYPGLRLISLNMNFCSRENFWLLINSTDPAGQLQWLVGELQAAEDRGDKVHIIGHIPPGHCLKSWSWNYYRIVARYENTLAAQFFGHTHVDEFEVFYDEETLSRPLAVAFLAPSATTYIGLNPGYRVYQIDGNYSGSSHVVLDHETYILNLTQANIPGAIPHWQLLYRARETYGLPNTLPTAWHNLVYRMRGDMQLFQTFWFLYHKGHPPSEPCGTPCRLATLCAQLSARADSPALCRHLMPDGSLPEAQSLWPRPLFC
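Steps: dispense placental human ASM, pin compound, wait 10 min at room temperature, add HMU-PC0 substrate at 9 uM final, incubate 60 min at 37 °C, add stop solution raising pH to 10, read fluorescence.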
Starred values were filed as active, the others as inactive; i = inactive; ? = inconclusive; . = not tested or not shown; ! = not active in a repeat; [ ] = another dose, or the depositor's remark. This is a sample that favours compounds with a hit; in the whole collection about 19% have one here. Unless noted, calls come from the whole dose curve; as a rule, active = well fitted curve in the direction sought with a large enough effect; inconclusive = small, poorly fitted or top-dose-only effect, or another doubt; inactive = no such curve, though single readings can be large; an effect the other way counts as inactive or inconclusive.

SMILES | HepG2 tox | TGFb inhibitor | DT40 TDP1 no CPT | IL-1B inflam inh | TDP1 cell CPT | ASM inhibitor
O=C(CN1C(=O)CCc2cc(S(=O)(=O)N3CCCCC3)ccc21)NCc1ccc(Cl)cc1 | -15% | ? | 15µM* | . | 21µM* | .
Brc1ccc(C=Nc2ccc(Nc3ccccc3)cc2)s1 | -30% | -17% | 16µM* | -11 | ? | -4%
COC(=O)c1c(C)oc2ccc(NS(=O)(=O)c3cccs3)cc12 | -4% | -18% | -57% | -10 | ? | -5%
O=C(CN1CCN(C(=O)c2ccco2)CC1)Nc1ccc(Br)cc1 | 1% | -1% | -12% | 20 | 8% | 2%
CCOC(=O)C1CCN(C(=O)Cn2c(-c3cccs3)cc3cc(Cl)ccc32)CC1 | -14% | ? | 21µM* | . | 15µM* | .
O=C(c1n[nH]c2c1CCCC2)N1CCOc2ccc(C(O)C(c3ccccc3)c3ccccc3)cc2C1 (stereo not drawn) | . | . | ? | . | 19%[9.04 µM] | .
Cc1c(C2(c3cc(C(C)C)c(O)c(Br)c3C)OS(=O)(=O)c3ccccc32)cc(C(C)C)c(O)c1Br | -8% | -26% | -7% | . | -1% | .
CCN(CC)C(=O)C1=C(C)N(CCCN2CCCC2=O)C(=O)C(CC(=O)NCc2cccc3ccccc23)C1 (stereo not drawn) | -15% | 0% | ? | 9 | -17% | .
Cc1c(C(=O)Nc2c(N)nc(SCC(=O)NCC3CCCO3)[nH]c2=O)cccc1[N+](=O)[O-] (stereo not drawn) | 5% | -2% | 8% | i | 0% | -2%
CC(=O)Nc1ccc(NC(=O)Cn2cnc(S(=O)(=O)N3CCOCC3)c2)cc1 | 1% | 2% | 16% | -6 | -11% | 4%
Cc1ccc(C)c(NC2=C(Cl)C(=O)OC2OC(=O)c2ccco2)c1 (stereo not drawn) | -42% | -16% | 23µM* | -90* | 23µM* | -5%
CC(C)Cc1nnc(NC(=O)CCC(=O)N2CCN(c3ccc(Cl)cc3)CC2)s1 | -10% | -5% | -17% | ? | 21µM* | -1%
CC[C@@]1(C(=O)OC)N[C@H](CN(C)C(=O)C2CCCCC2)[C@@H]2C(=O)N(Cc3ccccc3)C(=O)[C@@H]21 | 2% | 0% | -1% | -5 | 1% | -4%
Cc1ccc(C)c(NC(=O)NCc2ccc3c(c2)CCN3C(=O)c2ccccc2)c1 | -3% | -3% | ? | . | 21µM* | .
Cc1c(C)c2c(C)nn(-c3ccccc3)c2[nH]c1=O | -2% | -8% | -15% | 23 | ? | 0%
CC(=O)c1nn(-c2cccc(Br)c2)cc1C(=O)c1ccccc1 | -13% | -17% | -20% | -5 | -2% | 1%
COc1ccc(-c2cc3ccccc3n2CC(O)CNCCO)cc1 (stereo not drawn) | -9% | 9% | 15µM* | -2 | 23µM* | -2%
O=C(CSc1nc2ccccc2n1Cc1cccc(C(F)(F)F)c1)NCc1ccccc1 | -44% | ? | ? | . | 18µM* | .
CCN(CC)C(=O)c1sc(NC(=O)C(C)Sc2nc(-c3ccccc3)cc(C(F)(F)F)n2)c(C(=O)OC)c1C (stereo not drawn) | -25% | 0% | 7.3µM* | . | 7.3µM* | .
CCN(CC)C(=O)C1CCN(S(=O)(=O)c2ccc3c(c2)CCCN3C(C)=O)CC1 | -26% | ? | ? | . | 23µM* | .
